Source: PubChem BioAssay
HT1080 IDH1KD tx – qHTS for induction of synthetic lethality in tumor cells producing 2HG: qHTS for the HT-1080-IDH1KD cell line | HT-1080 IDH1 knockdown viability, ATP luminescence, 48 h | Potency, µM (titrated, usually from 46.1 µM), hits mostly cytotoxic | hit rate 2% among 360,000
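HT-1080-IDH1KD cells (IDH1 knocked down), 750/well in RPMI with 5% FBS, treated with compound 48 h at 37 degrees C. Viability by CellTiter-Glo luminescence, normalised to DMSO and no-cell wells; concentration-response curves classed.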
DT40 TDP1 no CPT – qHTS for Inhibitors of human tyrosyl-DNA phosphodiesterase 1 (TDP1): qHTS in cells in absence of CPT; Potency, µM (titrated, usually from 46.2 µM), actives largely listed as inhibitors; DT40 Tdp1-/- hTDP1 cells, no CPT, ATP luminescence, 48 h; hit rate 15% among 420,000; note: nearly all actives have a fitted effect of over 55% in size
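Luminescent ATP content (CellTiter-Glo) served as the growth readout. Knockout chicken DT40 cells expressing human TDP1 were exposed to compounds without camptothecin for a minimum 48 hr at 37 °C.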
TDP1 cell CPT – qHTS for Inhibitors of human tyrosyl-DNA phosphodiesterase 1 (TDP1): qHTS in cells in presence of CPT; hit rate 12% among 420,000; chicken DT40 Tdp1-/-;hTDP1 cells + 20 nM CPT, ATP luminescence, 48 h; Potency, µM (series often up to 46.2 µM), usual class: inhibitors; note: nearly all actives have a fitted effect of over 55% in size
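Chicken DT40 Tdp1-/- cells complemented with human TDP1, 400 cells/well, exposed to compounds plus 20 nM camptothecin for at least 48 h at 37 C; viability read as ATP content by CellTiter-Glo luminescence.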
IL1B secr inh – qHTS for Inhibitors of Inflammasome Signaling: IL-1-beta AlphaLISA Primary Screen | hit rate 4.7% among 360,000 | activity change, % at 57.5 µM | THP-1 LPS/ATP IL-1B secretion, AlphaLISA, 16 h; stronger effect = lower value; in the data active = activity change below about -50%; inconclusive = mostly about -30% to -49%
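THP-1 cells pretreated 1 hr with compounds (up to 57.5 uM final), then stimulated with LPS (250 ng/mL final) plus ATP (1.25 mM final); secreted IL-1B measured by AlphaLISA after 16 hr, decreased signal indicating inhibition.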
HT1080-NT tox – qHTS for induction of synthetic lethality in tumor cells producing 2HG: qHTS for the HT-1080-NT fibrosarcoma cell line; HT-1080-NT fibrosarcoma viability, CellTiter-Glo ATP luminescence, 48 h; Potency, µM (series often up to 46.1 µM), usual class: cytotoxic; hit rate 1.6% among 360,000; AID 686970, 2013;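 note: NT is the 2HG producing partner of a matched IDH1 knockdown line; nearly all actives have a fitted effect of over 55% in size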
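Toxicity toward the 2HG-producing NT line was scored as %Activity, normalised to DMSO and no-cell wells, from CellTiter-Glo luminescence after 48 hours' treatment.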
Numbers stand for hits; - = inactive; ? = inconclusive; . = no result shown; [ ] = another dose, or the depositor's remark. A selection: hits, their analogues and other compounds. The true share with any hit is near 19%. Unless noted, calls come from the whole dose curve; as a rule, active = well fitted curve in the direction sought with a large enough effect; inconclusive = small, poorly fitted or top-dose-only effect, or another doubt; inactive = no such curve, though single readings can be large; an effect the other way counts as inactive or inconclusive.

SMILES	HT1080 IDH1KD tx	DT40 TDP1 no CPT	TDP1 cell CPT	IL1B secr inh	HT1080-NT tox
COc1cc(NC(=O)COC(=O)c2nc3nc(C)cc(C)n3n2)cc(OC)c1	-	-	-	-	-[9.24 µM]
CCOC(=O)N1CCN(C(=O)C2CCN(S(=O)(=O)c3c(C)cc(C)cc3C)CC2)CC1	-	18.4µM	?	-	-
COc1cc2c(NC3CCN(C)CC3)nc(N3CCCN(C)CC3)nc2cc1OCC1CCCNC1 (configuration not stated)	.	-	-	.	.
COc1ccc([C@H]2N[C@]3(CCCN(Cc4ccc(Br)cc4)C3=O)[C@H]3C(=O)N(C)C(=O)[C@@H]23)cc1	-	?	-	-	-
COc1ccc(CNC(=O)c2cc(-c3ccc(Br)s3)nc3ccccc23)c(OC)c1	.	15µM	?	.	.
CC(C)CCNC(=O)c1cnc2sc(N3CCCCCC3)nn2c1=O	.	20.6µM	16.4µM	.	.
Cc1ccc(C)c(NC(=O)CSc2nnc(C)n3c2cc2occc23)c1	.	?	-	.	.
O=C(c1ccco1)N1CCN(C(=O)N2CCCC2)CC1	-	-	-	-	-
COc1ccccc1CN1C(=O)C(=O)c2cccc(C)c21	.	6.5µM	13µM	.	.
CN(C)c1cccc(NC(=O)C2Cc3c(-c4cccnc4)ccnc3O2)c1 (configuration not stated)	-	-	-	-	-
COCc1cccc(-c2csc(C(C)(NC(C)=O)c3ccc(OC)cc3)n2)c1 (configuration not stated)	-	?	18µM	-	-
CNc1nc(-c2ccccn2)nnc1-c1ccccc1	?	22µM	?	-	?
O=C(Nc1ccccc1C(F)(F)F)N1CCCCCC1	-	-	-	-	-
Cc1cc(OCCCCn2ccnc2)cc(C)c1Cl	?	20.6µM	18.4µM	-69.6	-
CCN(C(=O)COC(=O)c1nc(Cl)ccc1Cl)c1c(N)n(Cc2ccccc2)c(=O)[nH]c1=O	-	-	-	-	-
CC1CCCN(Cc2nc3c(c(=O)n(C)c(=O)n3C)n2Cc2c(F)cccc2Cl)C1 (configuration not stated)	-	9.2µM	8.2µM	-	-
NC(=O)[C@@H]1CCNc2c(I)cc([N+](=O)[O-])cc2C(=O)N[C@@H](CCC(=O)O)C(=O)N[C@@H](CO)C(=O)N1	-	-	-	-	-
COc1ccc(CCNC(=O)c2nc(SCc3ccc(C)cc3)ncc2Cl)cc1OC	.	10.3µM	11.6µM	.	.
Cc1ccc(C2CCN(C(=S)NC3CCCCC3)C2)cc1 (configuration not stated)	?	18µM	?	-	?
Cc1ccc(NC(=O)c2c3c(nc4ccccc24)CCC3)cc1	-	-	-	-	-
COc1ccc(S(=O)(=O)Nc2cccc(S(=O)(=O)N(C)C)c2)cc1[N+](=O)[O-]	-	-	-	-	-
Cc1cccc(NC(=O)c2c(C)cc(C)nc2SCC(=O)c2ccccc2)c1	.	16µM	?	.	.
CCOc1ccccc1NC(=O)Cn1c(=O)n(CCCC(=O)NCCc2ccc(C)cc2)c(=O)c2ccccc21	.	-	-	.	.
CCOc1ccc2nc(NCCNC(=S)NCCCN(C)C)c(C#N)cc2c1	?	26µM	?	.	-
OC(c1ccc(OCc2ccccc2)cc1)c1nnc(-c2ccccc2)o1 (configuration not stated)	-	16µM	21µM	-	-
SMILES	HT1080 IDH1KD tx	DT40 TDP1 no CPT	TDP1 cell CPT	IL1B secr inh	HT1080-NT tox
CCCn1c(CN(C)Cc2ccccc2)nc2c1c(=O)n(C)c(=O)n2C	-	10µM	9.2µM	-	-
Cc1ccc(NC(=O)CN(C)S(=O)(=O)c2cnc[nH]2)c(C)c1	-	-	-	-	-
Cc1ccc(S(=O)(=O)NCCC(=O)OCc2ccc([N+](=O)[O-])cc2)cc1C	-	?	?	-	-
COc1cc2nc(N(C)C)c(CNCc3cccc4ccccc34)cc2c(OC)c1OC	.	?	-[9.04 µM]	.	.
O=C(NCc1ccc2c(c1)OCO2)c1ccc2c(c1)S(=O)(=O)c1ccccc1C2=O	-	?	?	?	-
CC(C)(C)NC(=O)COC(=O)c1ccc(NC(=O)CC#N)cc1	-	-	1.5µM	-	-
CS(=O)(=O)Nc1ccccc1NS(C)(=O)=O	-	-	-	-58.4	-
CC(=O)Nc1c(Br)cc2c(c1Br)Cc1cc([N+](=O)[O-])ccc1-2	-	?	?	-	-
Cc1ccc(S(=O)(=O)N(CC(=O)NCCSCc2ccco2)c2cc(C)ccc2C)cc1	-	?	16µM	-	-
COc1ccc(-c2csc3nc(-c4ccccc4OC)oc(=O)c23)cc1	?	23µM	21µM	.	?
Cc1ccc(N(Cc2cc3cc(C)ccc3[nH]c2=O)C(=O)c2cccs2)cc1	-	23µM	?	-	-
Cc1ccc(NC(=O)CN2C(=O)CSc3ccc(S(=O)(=O)N4CCCC4)cc32)c(C)c1	.	-	-	.	.
CCCc1c(C(=O)N2CCN(c3ccccc3OC)CC2)cnn1-c1ccccc1	-	18µM	?	-	-
CC(=O)NNc1nc(-c2ccc(C)cc2)cs1	-	-	-	-	-
